The nature of test [1]: Drug repurposing screens with cells derived from glioblastoma tumor samples (AID 1345199). For activity, negative = cell killing: % is set by controls: 0 for no effect and ±100 for the full control effect. Note: nearly all actives have a fitted effect of over 40% in size. Note: potency is the fitted concentration of half-maximal effect. Conditions: GBM patient neurospheres viability, ATP luminescence, 48 h. The gist of the method: (§1)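 Primary testing used CD133+ neurospheres from four GBM patients, seven concentrations, 48 h exposure and ATP-based viability; confirmation added three slower-growing patient lines.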
In test [2] the test system is astro (control astrocytes). The test is described as above. Particulars: viability, ATP luminescence, 48 h; series mostly up to 45.9 µM. In short, it runs like this:
as §1

In test [3] the target is Nuclear receptor subfamily 1 group I member 2 (Rattus norvegicus) (UniProt Q9R1A7). Put plainly: qHTS assay for small molecule activators of the rat pregnane X receptor (rPXR) signaling pathway (AID 651751; call rule not given here; note: 0% is about no effect). Conditions: rPXR reporter cells, luciferase (One-Glo), 24 h. (Quantitative high-throughput screening tests each substance at several concentrations.)
A short description of test [4]: qHTS assay for small molecule activators of the human pregnane X receptor (PXR) signaling pathway (AID 720659; call rule not given here; note: 0% is about no effect). Particulars: DPX-2 HepG2 CYP3A4-luciferase, 24 h; series mostly up to 92.3 µM.
The mark [5] stands for this setting: at 45.9 µM (top of the series), tumour line B.
Setting [6] is: at 45.9 µM (top of the series), tumour line D.
[7] abbreviates: at 46.1 µM (top of the series), tumour line C.
Where [8] appears, read: at 46 µM (top of the series), tumour line A.
Where [9] appears, read: at 20 µM (top of the series), tumour line C.
Setting [10] is: at 21.2 µM (top of the series), tumour line B.

Several values for one entry are separate records, joined by “and”; a condition that tells them apart may be missing. Equal entries are not always repeated. A number with no mark means an inactive call. Records with an inconclusive call do not appear. Activity calls are given as the source filed them. Unless noted, calls come from the whole dose curve; as a rule, active = well fitted inhibition curve with a large enough effect; inconclusive = small, poorly fitted or top-dose-only effect; inactive = flat fitted curve, though single readings scatter.

Nuclear receptor subfamily 1 group I member 2 (Rattus norvegicus), sequence (Q9R1A7 whole entry, looked up): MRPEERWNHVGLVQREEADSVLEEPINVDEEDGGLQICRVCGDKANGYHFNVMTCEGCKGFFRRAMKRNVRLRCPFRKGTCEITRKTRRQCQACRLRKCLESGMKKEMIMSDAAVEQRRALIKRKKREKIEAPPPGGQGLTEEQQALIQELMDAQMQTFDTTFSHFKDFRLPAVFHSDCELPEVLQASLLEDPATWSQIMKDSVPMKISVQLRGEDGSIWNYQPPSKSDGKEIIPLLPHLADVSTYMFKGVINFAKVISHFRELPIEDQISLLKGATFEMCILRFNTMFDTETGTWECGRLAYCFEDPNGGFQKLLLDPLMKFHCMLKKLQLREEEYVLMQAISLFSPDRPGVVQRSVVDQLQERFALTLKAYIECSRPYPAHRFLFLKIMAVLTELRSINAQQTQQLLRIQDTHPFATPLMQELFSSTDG

In the case of `CCN1CC(CCN2CCOCC2)C(c2ccccc2)(c2ccccc2)C1=O` (stereo unspecified), the values for the activity, negative = cell killing in test [1] (setting [5]), in test [1] (setting [6]) and in test [1] (setting [7]) were -13.3%, -11.4% and -23.7%, respectively. Further, the compound was classed as inactive in test [2].
In the same order, the values of `CC(C)=CCC[C@@](C)(O)[C@H]1CC=C(C)CC1` are -3.12%, 18.2%, -10.5% and “inactive”.
On to `O=C(O)CCCc1ccccc1`, for which the results for the activity, negative = cell killing in test [1] (setting [5]), in test [1] (setting [6]) and in test [1] (setting [7]) were -2.94%, -2.78% and -9.45%, respectively. The result in test [2] was inactive.
As for `Cc1c(C(=O)NCCO)[n+](=O)c2ccccc2n1[O-]`, the activity, negative = cell killing in test [1] (setting [5]) was -6.85%; in test [1] (setting [6]), -27.6%; in test [1] (setting [8]), -29.3%; in test [1] (setting [7]), -6.62%. In addition, the compound was called inactive in test [2] and in test [4]. For the same compound, in test [3], the max response was 1.89%.
Turning to `Cc1c(N(C)C)c(=O)n(-c2ccccc2)n1C`, the activity, negative = cell killing in test [1] (setting [5]) was -5.14%; in test [1] (setting [6]), -8.5%; in test [1] (setting [8]) it was -17.7%; in test [1] (setting [7]), -17.7%. The call in test [2] and in test [4] was inactive. Moreover, the max response in test [3] is -0.504% and 0.241%.
Turning to `CC(=O)Nc1ccccc1`, the activity, negative = cell killing is -6.03% in test [1] (setting [5]), -14.5% in test [1] (setting [6]), -21.5% in test [1] (setting [8]) and 6.02% in test [1] (setting [7]). Also, the result in test [2] and in test [4] was inactive. Moreover, in test [3], the max response is 2.33%.
For the compound `O[C@@H]1CO[C@H]2[C@@H]1OC[C@@H]2O`, the results for the activity, negative = cell killing in test [1] (setting [5]), in test [1] (setting [6]) and in test [1] (setting [7]) were -8.03%, 1.68% and -10.9%, respectively. Besides, in test [2], the outcome was inactive.
Regarding `C[C@@H](N)C(=O)O`, the activity, negative = cell killing in test [1] (setting [5]) was -7.83%; in test [1] (setting [6]), -21.5%; in test [1] (setting [7]) it was 15%. Also, the compound was called inactive in test [2].
Take `CC(=O)Nc1ccc(C(=O)O)cc1`: the activity, negative = cell killing in test [1] (setting [5]) was -15.7%; in test [1] (setting [6]) it was 14.1%; in test [1] (setting [8]) it was -33.2%; in test [1] (setting [7]), -22.1%. Moreover, the call in test [2] and in test [4] was inactive. For the same compound, the max response in test [3] is 0.613%.
`NNc1nnc(NN)c2ccccc12`: the activity, negative = cell killing in test [1] (setting [5]) was -9.47%; in test [1] (setting [6]) it was -12.6%; in test [1] (setting [7]), -17.6%. Besides, the compound was classed as inactive in test [2].
On to `COc1ccc(Cc2cnc(N)nc2N)cc1OC`, for which the activity, negative = cell killing is 11% in test [1] (setting [5]), -18.1% in test [1] (setting [6]) and -4.34% in test [1] (setting [7]). Besides, the call in test [2] was inactive.
With `O=C(c1ccccc1)C(O)c1ccccc1` (stereo unspecified), the activity, negative = cell killing is 4.63% in test [1] (setting [5]), -16.7% in test [1] (setting [6]), -19% in test [1] (setting [8]) and -3.13% in test [1] (setting [7]). Besides, the outcome in test [2] and in test [4] was inactive. In addition, the max response in test [3] was 4.81% and 0.908%.
Consider `NS(=O)(=O)c1cc(C2(O)NC(=O)c3ccccc32)ccc1Cl` (stereo unspecified), for which the activity, negative = cell killing is 3.89% in test [1] (setting [9]); 6.28% in test [1] (setting [10]); -20.6% in test [1] (at 21.2 µM (top of the series), tumour line D). Besides, the compound was called inactive in test [2].
`FC(F)(F)C(Cl)Br` (stereo unspecified): the activity, negative = cell killing in test [1] (setting [5]) is -5.12%; in test [1] (setting [6]), -3.03%; in test [1] (setting [8]) it was -22.4%; in test [1] (setting [7]), -0.139%. Further, in test [3], the max response was 3.38%. For the same compound, the call in test [4] was inactive.
`CC(=O)NS(=O)(=O)c1ccc(N)cc1`: the activity, negative = cell killing in test [1] (setting [5]) was -8.29%; in test [1] (setting [6]), -18.7%; in test [1] (setting [8]) it was -22.6%; in test [1] (setting [7]), -4.02%. Further, the call in test [2] and in test [4] was inactive. The max response in test [3] was -2.2%.
In the case of `CC[C@H](C)[C@H](N)C(=O)O`, the activity, negative = cell killing in test [1] (setting [5]) is -7%; in test [1] (setting [6]), 0.894%; in test [1] (setting [7]), 2.32%. The compound was classed as inactive in test [2].
Consider `C[C@@H](c1ncncc1F)C(O)(Cn1cncn1)c1ccc(F)cc1F` (stereo partly specified), for which the figures for the activity, negative = cell killing in test [1] (setting [5]), in test [1] (setting [6]) and in test [1] (setting [7]) were -6.32%, -23.3% and 6.65%, respectively. Besides, the compound was called inactive in test [2].
On to `O=C(O)Cc1cn(-c2ccccc2)nc1-c1ccc(Cl)cc1`, for which the activity, negative = cell killing in test [1] (setting [5]) is -17.9%; in test [1] (setting [6]), -13.4%; in test [1] (setting [7]) it was -18.4%. The call in test [2] was inactive.
With `O=C(O)[C@@H]1[C@H]2C[C@H]3c4[nH]c5ccccc5c4CCN3C[C@@H]2CC[C@@H]1O`, the activity, negative = cell killing in test [1] (setting [9]) is -17%; in test [1] (setting [10]) it was 2.22%; in test [1] (at 21.3 µM (top of the series), tumour line A), -34.6%. Further, the compound was classed as inactive in test [2].
On to `Nc1ncnc(Nc2ccccc2)n1`, for which the activity, negative = cell killing in test [1] (setting [5]) is -14.8%; in test [1] (setting [6]) it was -23.1%; in test [1] (setting [7]), -21.6%. Moreover, the compound was called inactive in test [2].
For `CCCCCCCCCCOc1cc2c(=O)c(C(=O)OCC)c[nH]c2cc1OCC`, in that order: 2.17%, -20.1%, -26.1% and “inactive”.
Consider `O=C1CC[C@@H](C(=O)O)N1`, for which the activity, negative = cell killing in test [1] (setting [5]) was -10.6%; in test [1] (setting [6]), -16.2%; in test [1] (setting [7]), 1.94%. Moreover, the result in test [2] was inactive.
In the case of `CC(CN(C)C)C(C)(O)Cc1ccc(Cl)cc1` (stereo unspecified), the activity, negative = cell killing in test [1] (setting [5]) was -15.1%; in test [1] (setting [7]), -8.21%. Besides, the Potency in test [1] (tumour line A) is 20 µM (active). Besides, the compound was called inactive in test [2].
`Cc1ccsc1C(=CCCN1CCC[C@@H](C(=O)O)C1)c1sccc1C`: the activity, negative = cell killing is -2.91% in test [1] (setting [5]), -7.39% in test [1] (setting [6]) and 2.1% in test [1] (setting [7]). For the same compound, the compound was called inactive in test [2].

The values are drawn from PubChem BioAssay (NCATS).
